Screen size: about 69,000 compounds; about 8,600 (12%) showed an effect of 50% or more. Many of the other results were omitted from the sample, so strong results are more common in it than they were.
Tested on: Plasmodium berghei
Assay: Screen against P. berghei liver stage (PbLuc), transformed with Luciferase, at 10uM
Assay type: functional, HepG2
Conditions: tested at 10 uM

Structure (SMILES)	INHIBITION
CCN(CC)c1ncnc2c1CCN(C(=O)Cc1ccccn1)CC2	-49.6%
Cc1c(CN2CCCC(n3c(=O)oc4ccccc43)C2)cnn1C (stereo not given)	35.75%
Cc1noc(C)c1-c1cccc(C2CCCNC2)n1 (stereo not given)	-57.4%
CCOC1CCC2(CCN(C(=O)c3c[nH]cn3)CC2)c2ccccc21 (stereo not given)	51.4%
Cn1cc(CNC2CC3(CCN(CC4CC4)CC3)c3ccccc32)cn1 (stereo not given)	-40.4%
O=C(CSC1CCc2ccccc2NC1=O)Nc1ccc(CCO)cc1 (stereo not given)	-10.8%
Cc1cc(N)nc(SC2CCCN(Cc3ccccc3)C2=O)n1 (stereo not given)	26.8%
Cc1cnc(-c2nc(C3CCN(Cc4ccccc4Cl)CC3)no2)cn1	32.35%
CCn1c(NCc2cccnc2)nc2c(C)nn(C)c2c1=O	-9.73%
CC(C)C(=O)N1CC[C@H]2N(C)CC[C@@]2(C(=O)N2CCCC2)CC1	3.81%
CN(C)S(=O)(=O)N1CCN(C(=O)c2cc(-c3ccccc3)[nH]n2)CC1	18.5%
CC(NCc1ccnc(OC2CCC2)c1)c1cnn(C)c1 (stereo not given)	-4.92%
C[C@@H](CO)NC(=O)c1ccc2nc(NS(C)(=O)=O)sc2c1	54.2%
O=C([C@@H]1CSCN1)N1CC2(CCNCC2)c2cc(Cl)ccc21	38.5%
CNC(=O)c1cccnc1N1CCC(Oc2ccc(F)cc2)CC1	93.6%
CCOC(=O)[C@@H]1[C@@H](c2ccccc2)CN2CCN(C(C)=O)C[C@H]12	51%
CC(SCc1cc(Br)cc2cccnc12)C(N)=O (stereo not given)	58.1%
Fc1ccc(-c2nnc(CN3CCCC(Cn4cncn4)C3)o2)cc1 (stereo not given)	-105%
CCc1nc(CN(C(C)=O)C2CCN(CCc3ccccn3)C2)no1 (stereo not given)	29.7%
CC(C)C(C)NC(=O)Nc1ccc(CS(=O)(=O)C(C)C)cc1 (stereo not given)	-4.68%
CNC(=O)CCc1cc(C2CCN(c3cnccn3)CC2)nc(C)n1	15.85%
CNC(=O)c1ccc2c(c1O)OC(C)(C)C2	30%
CC(=O)Nc1sc2c(c1C(=O)O)CCc1ccccc1-2	11.1%
CC(=O)N1CCC2(CC1)c1ncc(-c3ccccc3)n1CCN2C	43%
CC(C)CS(=O)(=O)N1C[C@@H]2C[C@H](C(=O)N3CCOCC3)[C@H](C1)O2	83.2%
Cc1ccc(C#N)c(N2CCCC(c3nccn3Cc3cscn3)C2)n1 (stereo not given)	56.7%
CCCn1cc(NC(=O)NCC2CCS(=O)(=O)C2)nn1 (stereo not given)	16.6%

Structure (SMILES)	INHIBITION
CCNc1nc(-c2cccnc2)c(-c2ccnc(NCCO)n2)s1	-80.5%
Cc1nc(CN2CCCN(C(=O)c3cnccn3)CC2)cs1	-16.4%
CC(C)c1nc2c(n1C)CCN(CC(=O)Nc1ccncc1)C2	11.6%
O=C(NCCc1nnc2n1CCC2)NCC1(c2ccccc2F)CC1	33.8%
CC(SCc1ccc(Br)c2cccnc12)C(N)=O (stereo not given)	21.1%
O=C(c1cncc(Br)c1)N1CCCc2ccc(F)cc21	67.4%
CN(C)S(=O)(=O)N1C[C@H]2CC[C@@H](C1)N(Cc1cccc(C#N)c1)C2	-6.88%
Cc1cnc(CNC(=O)[C@@]23CCO[C@@H]2CCNC3)cn1	49.4%
c1ccc(CCN2CCN(c3ncnc4[nH]ccc34)CC2)cc1	33%
CCN1C(=O)[C@H]2CN(CC(C)C)C[C@H]2C12CCN(C(=O)NC(C)C)CC2	-16.9%
CN(C)C(CNC(=O)c1ccc(-n2cnnn2)cc1)c1ccccc1Cl (stereo not given)	-20.5%
CC(C)COCCC(=O)NCc1cn2cc(Br)ccc2n1	55.1%
Cc1cccc(OCCN2CCN(Cc3cnn(CCO)c3)CC2)c1	32.9%
CCSCCC(C)N(C)C(=O)c1cc(C)on1 (stereo not given)	-93.6%
CSc1ncnc(NCc2cccs2)c1C#N	10.6%
CCN1CCC(CNC(=O)C2(c3cccc(C)c3)CCCCC2)CC1	-3.2%
c1cnn(Cc2nnc3n2CCCN(c2nccs2)C3)c1	53.9%
Cc1cc(C)n(CC2CCCCN2C(=O)c2ccsc2)n1 (stereo not given)	-3.2%
O=C(CCc1nc2ccccc2[nH]1)N1CCCC(n2cccn2)C1 (stereo not given)	40.75%
O=C(COc1cccc(F)c1)N1C[C@@H](O)[C@H](N2CCOCC2)C1	32.3%
Cc1c(C(=O)NCC2CCCO2)nnn1-c1cccc2c1CCN(C)C2 (stereo not given)	29.2%
CN(C)C(=O)[C@@H]1CCO[C@@H]2CCN(c3ncccn3)C[C@@H]21	8.85%
CSc1cc2c(cc1NC(=O)NCC1CCOC1)OCCO2 (stereo not given)	67.3%
COCCCNC1N=C(n2nc(C)cc2C)Nc2sc3c(c21)CCCC3 (stereo not given)	88.8%
CCn1nc(C)cc1C(=O)N1C[C@@H]2C[C@@H](c3nc(C)cs3)O[C@@H]2C1	15.6%
CCOc1ccc(C(=O)Nc2c(C)nc3cccc(C)n3c2=O)cc1	-14.7%
Cc1cnn(CCNCc2nnc(Cc3ccccc3)o2)c1	2.97%

Structure (SMILES)	INHIBITION
Cc1cc(CN2CCCC2)cc(Oc2ccc(C(F)(F)F)cn2)c1	61.9%
Cn1ccnc1CN1CC[C@@H](NS(C)(=O)=O)[C@@H]1Cc1ccccc1	45.1%
CN(C)CCNC(=O)c1cc(-c2cnc(N3CCCC3)nc2)cn1C	63.7%
COCC1CC2(CCN(C(=O)c3cc(C)oc3C)CC2)CN1C(C)C (stereo not given)	6.8%
O=C(NCC1CCC2(CC1)OCCO2)c1ccncc1F	57.7%
Cc1ccc(N2CC[C@H]3O[C@@H](C(=O)N4CCCCO4)CC[C@H]32)nn1	3.69%
Cn1cc(CNC2CCS(=O)(=O)C2)c(-c2cc3ccccc3o2)n1 (stereo not given)	35%
Nc1ccnc(N2C[C@H](O)[C@@H](N3CCN(c4ccccn4)CC3)C2)n1	37.2%
CCn1cc(N)c(-c2nnc3n2CCC3)n1	24.8%
Cc1ncc2c(n1)C1(CCN(C(=O)C3CC3)CC1)OCC2	7.15%
CCc1nccn1C1CCCN(C(=O)c2ccc(NC3CC3)nc2)C1 (stereo not given)	-40.0335%
Cc1cnn(-c2cccc(N3CCCC3)n2)c1	30.3%
Cc1noc(-c2ccnc(Oc3ccc(CN4CCCC4)cc3C)c2)n1	89%
CC(O)CNC(=O)NCc1ccc(N2CCNC(=O)C2)cc1 (stereo not given)	39.5%
Cc1csc(NC(=O)c2cnc(C3CCCN(C)C3)cn2)n1 (stereo not given)	71.3%
COc1ccc(C2Nc3cc(Cl)ccc3C3=NCCN32)cc1OC (stereo not given)	72.8%
Cn1c(=O)[nH]c(=O)n2c(CC(=O)Nc3ccc(Cl)c(Cl)c3)cnc12	20.1%
CC1CN(C(=O)Nc2ccc(Cl)c(C(=O)NC3CC3)c2)CC(C)(C)O1 (stereo not given)	31.9%
CSc1nsc(NC(=O)c2cc(C3CC3)nn2C)n1	-64.85%
Cn1nc(Cn2ccnc2)c2c1CN(Cc1ccoc1)C2	-9.42%
Cc1nc(-c2cccc(Cl)c2)n(CC(=O)NCC2CCCO2)c(=O)c1C (stereo not given)	13.8%
N#Cc1c(F)cccc1Nc1cnn(CC(=O)N2CCOCC2)c1	19.2%
O=C1CCN(C(=O)NCC(c2ccccc2)c2ccccc2)CCN1	-61.4%
c1csc(CN2CCn3c(Cn4cncn4)cnc3C2)c1	20.6%
CCCC(=O)N1CCCC1(C)c1nc(C)no1 (stereo not given)	-3.97%
CC(C)OCc1nn(CC2CC2)c2c1CN(Cc1ccco1)CC2	-107%
O=C(c1cccs1)N1CC[C@H]2C[C@@H](c3nnc(C4CC4)o3)O[C@@H]2C1	26.7%

Structure (SMILES)	INHIBITION
COCc1nc(N2CCC(CCO)CC2)c2cnn(C)c2n1	14.3%
NC(=O)c1cnn2c(C3CCCN(C4CCOCC4)C3)ccnc12 (stereo not given)	10.51%
Cc1nccn1-c1ccc(=O)n(CCNC(=O)c2c(F)cccc2Cl)n1	6.67%
CC(c1ccc(Cl)cc1)N1CCN(CCNS(C)(=O)=O)CC1 (stereo not given)	53.5%
Cn1ccc(C(=O)N2CCCCC23CC(=O)N(Cc2ccccc2)C3)n1 (stereo not given)	-52.9%
Cc1nc(C(C)Nc2ncnc3c2CCNCC3)c(C)s1 (stereo not given)	-10.9%
CC(C)NC(=O)COc1ccc(-c2nc(C(C)C)no2)cc1	10.7%
Cc1ccc(CN2CCC(Cc3nnc(CO)n3C)CC2)cc1C	4.48%
Cc1cc(C)n(CCNCc2cc(-c3ccccc3)c[nH]c2=O)n1	7.43%
CC(=O)N1CC2(CCCC2)c2ccccc21	7.21%
Cn1cc(CN2CCC3(CC2)CC(c2ccncc2)C(=O)N3)cn1 (stereo not given)	36.4%
CC(=O)N1CCCc2sc(C(=O)Nc3ccc(C)nc3)nc21	34.6%
COCCN1CCN(C(=O)N2CCCC2)Cc2ccc(C)nc21	62.5%
COCCOc1ncccc1C(=O)Nc1ccc(-n2cncn2)c(F)c1	13.1%
Cc1ccsc1C(=O)N1CCc2ncc(Cn3cccn3)n2CC1	29.4%
O=C(NCCCn1cncn1)N1CCCCCC1	20.45%
COCCNC(=O)Cn1c(-c2cccc(F)c2)nc(C)c(CCO)c1=O	7.22%
CCC(=O)N1CCN(Cc2cc(-c3ccncc3)nn2C)CC1	19.3%
CCN(CC)S(=O)(=O)c1cnccc1N1CCN(C(C)C)CC1	-26.8%
Cc1cc(CSC2CCCN(c3cnn(C)c3)C2=O)no1 (stereo not given)	30.5%
O=C([C@H]1CC[C@@H]2[C@@H](CCN2C2CCCC2)O1)N1CCOCC1	-3.26%
CN(CCCc1ccccc1)C(=O)c1cn2c(n1)CNCC2	61.9%
CN(C)C(=O)[C@H]1C[C@H]2CN(CCc3ccccc3)C[C@@H]1O2	66%
O=C(COc1cccc2c1CCC2=O)NCC(F)(F)F	20%

From ChEMBL document CHEMBL4513216, “Probing the Open Global Health Chemical Diversity Library for Multistage-Active Starting Points for Next-Generation Antimalarials” (ACS Infect Dis, 2020)
